Sampled rows, rich in hits. Any-hit rate of the full collection: about 0.84%.
PPARg SRC-2 ag: promotes SRC-2 coactivator recruitment by human PPARgamma; PPARgamma LBD-SRC-2 recruitment, biochemical; activation, % at 8 µM; hit rate 0.34% among 200,000; P37231
Target sequence (P37231 whole entry, looked up, the tested form may be a part): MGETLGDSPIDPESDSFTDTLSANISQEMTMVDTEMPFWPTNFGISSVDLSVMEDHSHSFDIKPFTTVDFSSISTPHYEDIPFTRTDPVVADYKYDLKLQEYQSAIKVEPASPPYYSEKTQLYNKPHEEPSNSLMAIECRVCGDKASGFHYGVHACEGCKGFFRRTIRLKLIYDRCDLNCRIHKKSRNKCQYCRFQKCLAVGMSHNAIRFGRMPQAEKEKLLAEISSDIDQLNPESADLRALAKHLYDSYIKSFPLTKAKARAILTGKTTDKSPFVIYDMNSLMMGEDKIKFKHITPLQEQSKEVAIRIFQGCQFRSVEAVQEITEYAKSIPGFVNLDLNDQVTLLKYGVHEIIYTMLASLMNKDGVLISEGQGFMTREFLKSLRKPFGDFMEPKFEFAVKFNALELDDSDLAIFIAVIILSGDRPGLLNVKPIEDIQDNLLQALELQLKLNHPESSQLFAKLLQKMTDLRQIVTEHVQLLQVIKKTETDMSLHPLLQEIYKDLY
SRC2 TRFRET art: flags TR-FRET format artefacts in PPARgamma SRC-2 recruitment agonist screen | TR-FRET artefact counter-screen; active compounds read high | TR-FRET ratio at 8 µM | hit rate 0.4% among 200,000 | AID 1049; in the data active = TR-FRET ratio above about 2000
SRC3 TRFRET art: TR-FRET artefact, counter-screen to PPARgamma/SRC-3 agonist assay; PPARgamma/SRC-3 format; active compounds read high; TR-FRET ratio at 8 µM; hit rate 0.39% among 99,000; AID 1048; in the data active = TR-FRET ratio above about 2000
PPARg SRC-1 ag: agonists of human PPARgamma SRC-1 coactivator recruitment; P37231; PPARgamma-SRC-1 coactivator recruitment biochemical assay; activation, % at 8 µM; hit rate 0.41% among 200,000; in the data active = activation above about 19%
PPARg SRC-3 ag: agonists of human PPARgamma SRC-3 coactivator recruitment; P37231; biochemical PPARgamma/SRC-3 coactivator recruitment assay; activation, % at 8 µM; hit rate 0.26% among 200,000; AID 731; in the data active = activation above about 23%
SRC1 TRFRET art: flags TR-FRET format artefacts in PPARgamma SRC-1 recruitment agonist screen; TR-FRET ratio at 8 µM; TR-FRET detection artefact counter-screen, emission ratio; active compounds read high; hit rate 0.34% among 99,000; AID 1051; in the data active = TR-FRET ratio above about 2300
PPARg SRC2 ag: human PPARgamma SRC-2 recruitment agonism, confirmation; shares compounds with PPARg SRC-3 ag; biochemical SRC-2 recruitment by PPARgamma; activation, % at 8 µM; hit rate 52% among 790
PPARg SRC1 conf: confirmation of agonists of SRC-1 recruitment by human PPARgamma. activation, % at 8 µM. AID 1300. PPARgamma–SRC-1 coactivator recruitment biochemical assay. hit rate 43% among 790. shares compounds with PPARg SRC-3 ag; in the data active = activation above about 20%
PPARg SRC3 ag: confirmation of agonists of SRC-3 recruitment by human PPARgamma; shares compounds with PPARg SRC-3 ag; AID 1301; biochemical PPARgamma-SRC-3 coactivator recruitment, agonist mode; hit rate 29% among 790; activation, % at 8 µM; in the data active = activation above about 24%
A number is an active result; n = inactive; x = no result shown. Cut-off read from the data, not from the text of the source, unless noted: active = activation above about 22%; inactive = the rest.

SMILES | PPARg SRC-2 ag | SRC2 TRFRET art | SRC3 TRFRET art | PPARg SRC-1 ag | PPARg SRC-3 ag | SRC1 TRFRET art | PPARg SRC2 ag | PPARg SRC1 conf | PPARg SRC3 ag
Cc1ccc(-c2csc3nnc(SCC(=O)Nc4cccc(C)n4)n23)cc1 | n | n | x | 21 | n | x | n | n | n
Cc1cccc(/C=C2/S/C(=N/N=C3\CC4CCC3(C)C4(C)C)NC2=O)c1 (stereo not drawn) | n | n | x | n | n | x | x | x | x
N#C/C(=C\c1ccc(N2CCOCC2)o1)c1nc2ccccc2[nH]1 | 25.5 | n | x | 25.2 | n | x | n | n | n
CC(C)(C)NC(=O)COC(=O)c1cc(S(=O)(=O)N2CCCCC2)ccc1N1CCOCC1 | n | n | x | n | n | x | x | x | x
O=C(O)c1cc(-c2ccc(Cl)s2)nc2ccccc12 | 39 | 2455 | 2388 | 37 | n | 3037 | 50 | 35 | 33
C=C(C)[C@@H]1CC=C(CN2CCC(CCOC)(C(=O)OCC)CC2)CC1 | n | n | n | n | n | n | x | x | x
O=C(Nn1c(O)c(C=C2N=c3ccccc3=N2)sc1=S)c1ccccc1Cl | n | n | x | n | 30 | x | 26 | 21 | n
C(=N\C(/N=C/c1ccco1)c1ccco1)/c1ccco1 | n | n | n | n | n | n | x | x | x
COCCNC(=O)CSc1c2c(nc3ccc(Cl)cc13)CCCC2 | 31 | 2154 | 2446 | 39 | n | 2521 | n | n | n
Nc1ccc(Nc2nc(-c3ccncc3)cs2)cc1 | n | n | x | n | 33 | x | n | n | n
O=C1NC2(CCCC2)N=C1c1ccc(Cl)cc1 | n | n | x | n | n | x | x | x | x
CC1(C)CC(=O)c2cc3c(N)c(C(=O)NCc4ccccc4)sc3nc2C1 | n | n | x | n | n | x | x | x | x
CCC(c1nnnn1C1CCCC1)N1CCN(c2cccc(OC)c2)CC1 (stereo not drawn) | n | n | n | n | n | n | x | x | x
O=C(O)c1ccc2c(c1)C(=O)N(c1cc(C(=O)O)ccc1Br)C2=O | n | n | n | n | n | n | x | x | x
CCC(=O)NC(Nc1sc2c(c1C(=O)OC)CCCC2)(C(F)(F)F)C(F)(F)F | n | n | x | n | n | x | x | x | x
COc1ccccc1C1=NN(C(=S)Nc2ccccc2)C(c2ccco2)C1 (stereo not drawn) | n | n | x | 19 | n | x | 22 | n | n
C/C(N)=C(/C#N)C(=O)CSc1nc2ccccc2n1CC(C)C | n | n | n | n | n | n | x | x | x
CCOc1ccc2c(c1)nc(SCC(=O)c1ccc(Br)s1)n2C | 28.8 | n | x | 19.7 | 28.4 | x | 35.3 | 25.6 | 25.1
O=C(O)c1ccc(-c2ncc[nH]2)cc1 | n | n | n | n | n | n | x | x | x
CCCCC#Cc1ccccc1CC(=O)Nc1ccccc1 | n | n | n | n | n | n | x | x | x
CCN(CC)c1ccc(/C=C2/C(=O)ON=C2C)cc1 | n | n | n | n | 26 | n | n | n | n
CCCCc1c(C)nc2ccccc2c1SCCC(=O)O | n | n | n | n | n | n | x | x | x
O=C(Cc1ccccc1)c1c[nH]c(C(=O)NC2CCCC2)c1 | n | n | n | n | n | n | x | x | x
CCN(CC)S(=O)(=O)c1ccc2oc(C(=O)Nc3ccc(OC)cc3OC)c(C)c2c1 | n | n | x | 18.9 | n | x | n | n | n
N#C/C(=C\c1ccc(N2CCCCC2)o1)C(N)=O | n | n | n | 20.9 | n | n | n | n | n
SMILES | PPARg SRC-2 ag | SRC2 TRFRET art | SRC3 TRFRET art | PPARg SRC-1 ag | PPARg SRC-3 ag | SRC1 TRFRET art | PPARg SRC2 ag | PPARg SRC1 conf | PPARg SRC3 ag
CC(=O)CSc1ncnc2c1oc1ccccc12 | 114 | 5487 | x | 135 | 219 | x | 65 | 43 | 44
CC(C)Sc1ncnc2c1oc1ccccc12 | 33 | n | x | 36 | 38 | x | 45 | 33 | 30
N#Cc1c(N)nc(SCC(=O)NCc2ccc3c(c2)OCO3)c(C#N)c1-c1cccs1 | n | n | x | n | n | x | x | x | x
COc1ccc([N+](=O)[O-])cc1NC(=O)c1ccc(Br)s1 | n | 2056 | 2129 | 22 | n | 2669 | n | n | n
Cc1ccc(/C=N/N2CCN(c3ccc(Cl)cc3)CC2)o1 | n | n | x | n | n | x | x | x | x
O=C1CCC(=O)N1c1ccc(-c2nc3ccccc3s2)cc1 | 24.7 | n | n | 27.7 | n | n | n | n | n
CS(=O)(=O)Cc1cc(N2CCCC2)nc(-c2ccccc2)n1 | n | n | n | n | n | n | x | x | x
COc1ccnc(Oc2ccccc2)c1C(=O)N/C=N/OCc1ccccc1F | n | n | n | n | n | n | x | x | x
Cc1cc(C)n(-c2ccc(C(=O)OCC(=O)c3ccc(Br)s3)cc2)n1 | 28 | 3035 | x | 20 | 36 | x | 29 | 22 | n
CCCn1c(O)c(C=Nc2ccccc2)sc1=S | n | n | n | n | n | n | x | x | x
O=C(Nc1ccc2oc(-c3ccncc3)nc2c1)c1ccccc1F | 46.8 | n | x | 48.8 | 39.5 | x | n | n | n
O=c1c2cn[nH]c2nc(SCc2cc(=O)n3cc(Br)ccc3n2)n1-c1ccc(Br)cc1 | 35.8 | 2457 | 2853 | 32.7 | n | 3354 | 28.1 | n | n
CC(=O)N1CCN(c2ccc(Nc3ncnc4c3oc3ccccc34)cc2)CC1 | 23 | n | x | n | n | x | n | n | n
COc1cc2c(cc1OC)C1=NC(=O)CN1C(SCc1ccccc1C)=N2 | 27 | n | x | n | n | x | 28 | n | n
CCn1c(SCC(=O)OC2CCCCC2)nnc1-c1ccncc1 | 29 | 2048 | x | n | n | x | n | n | n
O=C(N/N=C/c1cccs1)c1ccc(NC(=O)c2ccccc2Cl)cc1 | n | n | n | n | n | n | x | x | x
CN(C)c1ccc(C=Nc2ccc(N(C)C)cc2)cc1 | 95 | 2825 | x | 69 | 104 | x | n | n | n
O=c1[nH]c(SCc2ccc(Cl)cc2)nc2ccsc12 | n | n | n | n | n | n | x | x | x
COC(=O)c1sc(NC(=O)CSc2nnc(C(C)C)n2C)nc1C | n | n | x | 19 | n | x | n | n | n
O=C1N=C2N(CCN3CCCCC3)c3ccccc3N2/C1=C\c1ccc([N+](=O)[O-])o1 | n | n | n | n | n | n | x | x | x
S=c1[nH]nc(-c2cccnc2)o1 | n | n | x | n | n | x | x | x | x
CC(=O)Nc1nc(C)c(C(C)=O)s1 | n | n | x | n | n | x | x | x | x
CSc1cnn(-c2ccccc2)c(=O)c1SC | 120.8 | 3988 | x | 105.8 | 151.6 | x | 98.7 | 68.1 | 67.5
COc1ccc(CCN(C(=O)C(F)(F)F)C(C(=O)NC2CCCCC2)c2ccc(C)s2)cc1OC (stereo not drawn) | n | n | x | n | n | x | x | x | x
